Experimental data: PubChem BioAssay
The source made the active and inactive calls. Unless noted, how the calls were made is not given here.

Assays:
[1] = resazurin metabolic signal in HepG2 cells – cell-based, resazurin fluorescence, 24 h, PK04 Diversity Set, profiling panel (AID 1172); conditions: HepG2 viability, higher = more signal
[2] = budding yeast growth changes without added modifier – OD600, strain BY4716, 24 h, basal condition, primary screen (AID 1173); conditions: S. cerevisiae BY4716 growth, OD600, 24 h; higher = more signal, called active from +8 up or from −8 down
[3] = viability profiling in MM1S myeloma cells – cell-based, resazurin fluorescence, basal, 24 h, PK04 Diversity Set, profiling panel (AID 1174); conditions: higher = more signal, called active from +8 up or from −8 down;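 further: MM1S multiple myeloma cell line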
[4] = target: Dihydroorotate dehydrogenase (quinone), mitochondrial (Plasmodium falciparum (isolate 3D7)) (UniProt Q08210); assay: inhibition of P. falciparum DHODH – biochemical, C-terminal His tag, absorbance 600 nm, primary screen (AID 1175); conditions: PfDHODH enzyme, DCIP absorbance 600 nm; higher = more signal, called active from +8 up or from −8 down;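 further: recombinant parasite enzyme with a five histidine tag at its C terminus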
Sequence of Dihydroorotate dehydrogenase (quinone), mitochondrial (Plasmodium falciparum (isolate 3D7)) (Q08210 whole entry, looked up): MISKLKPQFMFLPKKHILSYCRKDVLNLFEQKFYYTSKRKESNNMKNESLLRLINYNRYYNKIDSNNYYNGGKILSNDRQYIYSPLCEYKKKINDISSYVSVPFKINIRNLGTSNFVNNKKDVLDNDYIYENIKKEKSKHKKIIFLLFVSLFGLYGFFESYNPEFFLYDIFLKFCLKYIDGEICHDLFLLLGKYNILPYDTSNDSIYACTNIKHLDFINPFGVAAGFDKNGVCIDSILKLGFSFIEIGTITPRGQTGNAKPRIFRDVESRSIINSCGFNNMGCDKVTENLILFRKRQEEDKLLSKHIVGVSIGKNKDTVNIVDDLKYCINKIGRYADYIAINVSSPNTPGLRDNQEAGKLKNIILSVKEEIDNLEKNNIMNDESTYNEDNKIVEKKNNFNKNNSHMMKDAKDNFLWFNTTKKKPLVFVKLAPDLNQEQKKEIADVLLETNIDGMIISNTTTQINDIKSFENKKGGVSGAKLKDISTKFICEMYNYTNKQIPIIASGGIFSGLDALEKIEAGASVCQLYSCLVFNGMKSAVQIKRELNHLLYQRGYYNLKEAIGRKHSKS

[5] = inhibition of PAO1 biofilm formation – strain PAO1, LB-PBS medium, absorbance 600 nm, primary screen (AID 1176); conditions: P. aeruginosa PAO1 growth/biofilm, A600, 12 h; higher = more signal
[6] = growth modulation of vineyard yeast isolate – strain RM11-1a, OD600, basal, 24 h, primary screen (AID 1177);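 further: cultures grown under basal conditions with no added stressor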; conditions: S. cerevisiae RM11-1a growth, OD600, 24 h; higher = more signal, called active from +8 up or from −8 down
[7] = growth of efflux-deficient E. coli DRC39 – strain DRC39, OD650, 24 h, E. coli filamentation inducers, primary screen (AID 1178);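 further: growth measured as culture turbidity by optical density at 650 nm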; conditions: E. coli DRC39 acrAB, higher = more signal, called active from +8 up or from −8 down
[8] = growth of efflux-deficient E. coli DRC39 – strain DRC39, OD650, 48 h, E. coli filamentation inducers, primary screen (AID 1179);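 further: screen aims at cell division blockers that make cells filament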; conditions: E. coli DRC39 delta-acrAB growth, higher = more signal, called active from +8 up or from −8 down
[9] = viability profiling in RPMI8226 myeloma cells – cell-based, resazurin fluorescence, basal, 24 h, PK04 Diversity Set, profiling panel (AID 1180); conditions: higher = more signal;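 further: RPMI8826 multiple myeloma cell line at 5000 cells per well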
[10] = target: E3 ubiquitin-protein ligase XIAP (Homo sapiens) (UniProt P98170); assay: small molecules binding XIAP protein – biophysical, small-molecule microarray, fluorescence 635 nm, primary screen (AID 1181); conditions: higher = more signal;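 further: score merges 667 nm emission and signal to noise over triplicate slides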
Sequence of E3 ubiquitin-protein ligase XIAP (Homo sapiens) (P98170 whole entry, looked up, the tested form may be a part): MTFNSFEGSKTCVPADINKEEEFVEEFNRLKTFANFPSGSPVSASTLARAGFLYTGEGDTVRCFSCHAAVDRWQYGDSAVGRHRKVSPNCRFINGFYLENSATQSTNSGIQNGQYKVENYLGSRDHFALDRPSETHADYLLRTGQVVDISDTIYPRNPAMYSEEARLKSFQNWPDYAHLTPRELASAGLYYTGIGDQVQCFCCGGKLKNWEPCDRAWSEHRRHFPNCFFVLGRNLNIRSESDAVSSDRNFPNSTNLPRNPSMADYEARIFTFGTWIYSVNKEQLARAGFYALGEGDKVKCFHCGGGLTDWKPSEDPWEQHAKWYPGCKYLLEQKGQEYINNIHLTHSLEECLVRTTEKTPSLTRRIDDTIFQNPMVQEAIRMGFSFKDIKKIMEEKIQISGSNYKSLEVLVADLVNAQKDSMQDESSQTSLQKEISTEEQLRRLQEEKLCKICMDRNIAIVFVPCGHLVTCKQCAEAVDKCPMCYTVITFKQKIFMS

[11] = system: XIP peptide (Xip251-270) binding; assay: XIP fragment 251-270 binding compounds – biochemical, small-molecule microarray, fluorescence 635/667 nm, 0.1 µg/mL protein, primary screen (AID 1182); conditions: fluorescent protein binding, 635 nm, higher = more signal, called active from +8 up or from −8 down
[12] = system: XIP peptide (Xip251-270); assay: compounds binding XIP fragment 251-270 – biochemical, small-molecule microarray, fluorescence 635/667 nm, 0.5 µg/mL protein, primary screen (AID 1183); conditions: fluorescence 635 nm, higher = more signal
[13] = blood-stage malaria parasite viability loss – strain 3D7, DAPI fluorescence, 100 nL, primary screen (AID 1184);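 further: parasites grown inside human red blood cells in medium with human serum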; conditions: P. falciparum 3D7 growth, 3 d, higher = more signal
[14] = target: Homeobox protein Hox-A13 (Mus musculus) (UniProt Q62424); assay: disruptors of Hoxa13 oligonucleotide interaction – biochemical, fluorescence polarization, labeled oligonucleotide, primary screen (AID 1185); conditions: Hoxa13:DNA binding, 15 min, higher = more signal, called active from +8 up or from −8 down
Sequence of Homeobox protein Hox-A13 (Mus musculus) (Q62424 whole entry, looked up): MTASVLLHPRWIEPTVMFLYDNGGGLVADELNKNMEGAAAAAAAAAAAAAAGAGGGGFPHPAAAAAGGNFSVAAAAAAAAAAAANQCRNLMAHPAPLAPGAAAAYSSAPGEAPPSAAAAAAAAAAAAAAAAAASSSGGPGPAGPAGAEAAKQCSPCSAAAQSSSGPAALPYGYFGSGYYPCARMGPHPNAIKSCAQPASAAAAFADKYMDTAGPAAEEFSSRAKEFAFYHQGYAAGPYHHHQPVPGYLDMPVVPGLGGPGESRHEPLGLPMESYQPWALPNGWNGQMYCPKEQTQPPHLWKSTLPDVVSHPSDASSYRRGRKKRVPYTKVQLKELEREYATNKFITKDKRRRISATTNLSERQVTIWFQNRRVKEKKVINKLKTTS

| Structure (SMILES) | z-score [1] | z-score [2] | z-score [3] | composite z-score [4] | z-score [5] | z-score [6] | z-score [7] | z-score [8] | z-score [9] | composite z-score [10] | composite z-score [11] | composite z-score [12] | z-score [13] | z-score [14] |
| --- | --- | --- | --- | --- | --- | --- | --- | --- | --- | --- | --- | --- | --- | --- |
| O=C1[C@H]2[C@H]3[C@H](O)[C@H](O)CC(=NOCc4ccccc4)[C@@H]3CC[C@H]2C(=O)N1C[C@@H]1CCCO1 | 0.0577 | -0.321 (inactive) | 0.161 (inactive) | -0.0256 (inactive) | 0.611 (inactive) | -0.447 (inactive) | -0.242 (inactive) | 0.403 (inactive) | 0.278 | -0.211 | -0.308 (inactive) | 0.625 | -0.0671 | -1.49 (inactive) |
| O=C1C[C@@H](O)[C@@H](O)[C@@H]2[C@@H]3C(=O)N(Cc4ccccc4)C(=O)[C@@H]3CC[C@@H]12 | 0.568 | 0.178 (inactive) | 0.144 (inactive) | 0.378 (inactive) | -0.425 (inactive) | 0.0564 (inactive) | -0.7 (inactive) | -0.564 (inactive) | 0.112 | 0.126 | 0.245 (inactive) | 0.5 | 0.328 | -0.967 (inactive) |
| CO[C@H]1COC(=O)[C@H](C)NC(=O)CC=C[C@@H](C)[C@H](OC)COC(=O)[C@@H](OCc2ccccc2)C=C[C@@H]1C | 1.15 | -0.479 (inactive) | 0.346 (inactive) | 0.234 (inactive) | -0.838 (inactive) | -0.462 (inactive) | 0.575 (inactive) | 0.2 (inactive) | 0.323 | -0.142 | -0.296 (inactive) | -0.54 | 0.112 | -0.22 (inactive) |
| CC(C)[C@@H](OCc1ccccc1)[C@H](C)C=NOC[C@@H](O)COCc1ccco1 | -0.314 | -11.9 (active) | -0.911 (inactive) | -0.585 (inactive) | 0.429 (inactive) | -1.12 (inactive) | 0.7 (inactive) | 0.43 (inactive) | -0.885 | -0.0172 | -0.0277 (inactive) | -0.273 | 1.4 | -2.74 (inactive) |
| CCCCC#C[C@@H]1C=C[C@H](Oc2ccc(C(=O)OC)cc2)[C@@H](COC(=O)OCC)O1 | 0.257 | -4.46 (inactive) | -1.6 (inactive) | -0.189 (inactive) | 0.472 (inactive) | -0.37 (inactive) | -0.301 (inactive) | -0.0901 (inactive) | -1.08 | -0.194 | -0.464 (inactive) | 0.522 | -0.332 | -5.73 (inactive) |
| CCOC(=O)NN=C1C[C@@H](O)[C@@H](O)[C@@H]2[C@@H]3C(=O)N(c4cccc(Oc5ccccc5)c4)C(=O)[C@@H]3CC[C@H]12 | 0.287 | -0.946 (inactive) | -1.12 (inactive) | -1.59 (inactive) | 1.05 (inactive) | -1.39 (inactive) | 0.0624 (inactive) | -0.642 (inactive) | 0.529 | -0.106 | 0.389 (inactive) | 0.0776 | 0.275 | 1.22 (inactive) |
| CCOC(=O)NN=C1C[C@@H](O)[C@@H](O)[C@@H]2[C@@H]3C(=O)N(Cc4ccc5c(c4)OCO5)C(=O)[C@@H]3CC[C@H]12 | 0.514 | 0.923 (inactive) | -0.343 (inactive) | 0.005 (inactive) | -0.981 (inactive) | 0.169 (inactive) | 0.298 (inactive) | 0.19 (inactive) | 0.3 | -0.0294 | 2.21 (inactive) | -0.437 | -0.948 | -0.227 (inactive) |
| C[C@@H](c1ccccc1)N1C(=O)[C@H]2[C@H]3[C@H](O)[C@H](O)CC(=NO[C@@H]4O[C@H](CO)[C@@H](O)[C@H](O)[C@H]4O)[C@@H]3CC[C@H]2C1=O | -0.416 | 0.0492 (inactive) | -0.671 (inactive) | -0.337 (inactive) | 0.14 (inactive) | -0.294 (inactive) | -0.403 (inactive) | 0.334 (inactive) | -0.361 | -0.254 | -0.0769 (inactive) | 0.438 | -2.33 | 0.174 (inactive) |
| CC(C)(C)N1C(=O)[C@H]2[C@H]3[C@H](O)[C@H](O)CC(=O)[C@H]3CC[C@H]2C1=O | -0.915 | -0.573 (inactive) | 0.319 (inactive) | 0.236 (inactive) | -0.908 (inactive) | 0.143 (inactive) | -0.403 (inactive) | -0.738 (inactive) | -0.383 | -0.0378 | 0.596 (inactive) | 0.556 | -1.08 | 0.117 (inactive) |
| COc1ccc(O[C@H]2C=C[C@@H](c3ccccc3)O[C@@H]2CON=C2[C@H]3CCn4c(=O)n(-c5ccccc5)c(=O)n4[C@H]3[C@H](O)[C@@H]3O[C@H]23)cc1 | -1.63 | 0.422 (inactive) | -2.53 (inactive) | -0.268 (inactive) | -0.0417 (inactive) | 0.0056 (inactive) | 0.694 (inactive) | 0.731 (inactive) | -1.92 | -0.403 | -0.454 (inactive) | 0.742 | -0.725 | -4.59 (inactive) |
